Where “and” joins values, the source holds several entries; their conditions need not be identical. Equal values may be shown once. The panel holds about 79,000 compounds, 15% with a hit somewhere; the sample as a whole holds those more often. More than one record can exist for a structure, and the calls need not agree. Calls of active or inactive are those of the source. Rule as the data show it: active = growth inhibition above about 70%; inactive = the rest.
Experiments:
[1] = NCI Yeast Anticancer Drug Screen. Data for the rad50 strain (AID 155);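 also: 0% = growth of vehicle-only cultures of the same strain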; conditions: S. cerevisiae rad50 strain growth inhibition, stronger effect = higher value
Method in brief: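 Inhibition values express reduced yeast growth in compound-treated cultures relative to vehicle-treated controls.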

[2] = NCI Yeast Anticancer Drug Screen. Data for the mec2-1 strain (AID 157); conditions: S. cerevisiae mec2-1 strain, stronger effect = higher value
Method in brief: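 Each compound was tested on mec2-1 yeast, a strain altered in DNA damage repair or cell cycle control. Growth inhibition is reported relative to vehicle.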

[3] = NCI Yeast Anticancer Drug Screen. Data for the sgs1 mgt1 strain (AID 161);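 also: 0% = growth of cultures given vehicle only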; conditions: S. cerevisiae sgs1 mgt1 strain, stronger effect = higher value
Method in brief: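 Genetically altered yeast, compound exposure, growth inhibition relative to vehicle.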

[4] = NCI Yeast Anticancer Drug Screen. Data for the cln2 rad14 strain (AID 165);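 also: 0% = growth equal to vehicle treated cultures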; conditions: S. cerevisiae cln2 rad14 strain, stronger effect = higher value
Method in brief: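 Test compounds were added to cln2 rad14 yeast cultures; inhibition of growth was then determined by comparison with vehicle treatment.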

[5] = NCI Yeast Anticancer Drug Screen. Data for the bub3 strain (AID 167); conditions: S. cerevisiae bub3 mutant strain, stronger effect = higher value
Method in brief: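 Steps: expose the mutant yeast strain to compound; grow alongside vehicle-treated cultures; measure growth; express inhibition against the vehicle cultures.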

[6] = NCI Yeast Anticancer Drug Screen. Data for the mlh1 rad18 strain (AID 175); conditions: S. cerevisiae mlh1 rad18 strain growth inhibition, stronger effect = higher value
Method in brief: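 Inhibition values reflect reduced growth of mutant yeast versus vehicle-treated controls following compound exposure; the mutations affect DNA damage repair.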

[7] = NCI Yeast Anticancer Drug Screen. Data for the rad50EPP+ strain (AID 151);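 also: 0% = growth of vehicle-treated control cultures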; conditions: S. cerevisiae rad50 mutant strain, stronger effect = higher value
Method in brief: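 Genetically defined yeast (rad50EPP+, DNA damage repair alteration) is grown with compound, and inhibition of growth is expressed relative to vehicle-treated controls.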

[8] = NCI Yeast Anticancer Drug Screen. Data for the mgt1 strain (AID 153); conditions: S. cerevisiae mgt1 mutant growth inhibition, stronger effect = higher value
Method in brief: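 In the mgt1 strain, test compounds were added and growth inhibition was determined relative to vehicle-treated controls.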

[9] = NCI Yeast Anticancer Drug Screen. Data for the rad14 strain (AID 159);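 also: 0% = growth of vehicle-treated control cultures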; conditions: S. cerevisiae rad14 strain growth inhibition, stronger effect = higher value
Method in brief: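 A mutant yeast strain defective in DNA damage repair is treated with compound; inhibition of its growth is scored against untreated, vehicle-exposed cultures.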

[10] = NCI Yeast Anticancer Drug Screen. Data for the CLN2oe strain (AID 163);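 also: 0% = growth of vehicle-only control cultures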; conditions: S. cerevisiae CLN2oe strain, stronger effect = higher value
Method in brief: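 First, the altered yeast strain was treated with each compound; second, its growth was measured; finally, inhibition was derived by comparison with vehicle controls.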

[11] = NCI Yeast Anticancer Drug Screen. Data for the wt2 strain (AID 169);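 also: 0% = growth of vehicle-treated yeast cultures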; conditions: S. cerevisiae wt2 strain growth inhibition, stronger effect = higher value
Method in brief: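 The panel's yeast strains carry defined changes in DNA repair or cell cycle genes. Each strain is grown with compound, and growth loss is scored relative to vehicle.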

[12] = NCI Yeast Anticancer Drug Screen. Data for the mlh1 strain (AID 171);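 also: 0% = growth of vehicle-treated control cultures of the same strain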; conditions: S. cerevisiae mlh1 strain growth inhibition, stronger effect = higher value
Method in brief: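 Inhibition values reflect reduced yeast growth in the presence of compound, referenced to vehicle controls, using a strain chosen for its alteration in DNA repair or cell cycle control.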

[13] = NCI Yeast Anticancer Drug Screen. Data for the sgs1 strain (AID 173);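 also: 0% = growth of vehicle-only control cultures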; conditions: S. cerevisiae sgs1 mutant, stronger effect = higher value
Method in brief: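 Vehicle-treated cultures served as reference for growth inhibition of a yeast strain altered in DNA damage repair or cell cycle control after compound exposure.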

[14] = at 5.0 µM (retest, dose inferred, filed as 0.5)
[15] = at 50.0 µM (retest, dose inferred, filed as 5.0)

Nc1ccccc1SSc1ccccc1N
growth inhibition [1, 14]: 27% (inactive) and 9% (inactive) and 56% (inactive) | growth inhibition [1, 15]: 99% (active) and -9% (inactive) | growth inhibition ([1]; at 50.0 µM): 99.4% (active) and 99% (active) and 99.3% (active) | growth inhibition [2, 14]: 80% (active) and 18% (inactive) and 29% (inactive) | growth inhibition [2, 15]: 99% (active) and 0% (inactive) | growth inhibition ([2]; at 50.0 µM): 99.5% (active) and 99.1% (active) | growth inhibition [3, 14]: 67% (inactive) and 13% (inactive) and 41% (inactive) | growth inhibition [3, 15]: 99% (active) and 12% (inactive) | growth inhibition ([3]; at 50.0 µM): 99.3% (active) | growth inhibition [4, 14]: 17% (inactive) and 4% (inactive) and 13% (inactive) | growth inhibition [4, 15]: 99% (active) and 5% (inactive) | growth inhibition ([4]; at 50.0 µM): 99.2% (active) and 98.8% (active) | growth inhibition [5, 14]: 87% (active) and 13% (inactive) and 89% (active) | growth inhibition [5, 15]: 99% (active) and 28% (inactive) | growth inhibition ([5]; at 50.0 µM): 98.3% (active) and 99.1% (active) | growth inhibition [6, 14]: 80% (active) and 17% (inactive) and 46% (inactive) | growth inhibition [6, 15]: 99% (active) and 7% (inactive) | growth inhibition ([6]; at 50.0 µM): 99.3% (active) and 99% (active)

c1cc2ccc3cc4ncccc4c4ccc(c1)c2c34
growth inhibition ([7]; at 1.2 µM): 8% (inactive) | growth inhibition ([7]; at 3.7 µM): 35% (inactive) | growth inhibition ([7]; at 11.0 µM): 73% (active) | growth inhibition ([7]; at 33.0 µM): 92% (active) | growth inhibition ([7]; at 100.0 µM): 92% (active) | growth inhibition ([8]; at 1.2 µM): -2% (inactive) | growth inhibition ([8]; at 3.7 µM): -1% (inactive) | growth inhibition ([8]; at 11.0 µM): 11% (inactive) | growth inhibition ([8]; at 33.0 µM): 76% (active) | growth inhibition ([8]; at 100.0 µM): 84% (active) | growth inhibition ([1]; at 1.2 µM): 2% (inactive) | growth inhibition ([1]; at 3.7 µM): 13% (inactive) | growth inhibition [1, 14]: 74% (active) | growth inhibition ([1]; at 11.0 µM): 70% (active) | growth inhibition ([1]; at 33.0 µM): 93% (active) | growth inhibition [1, 15]: 96% (active) | growth inhibition ([1]; at 50.0 µM): 97.9% (active) | growth inhibition ([1]; at 100.0 µM): 93% (active) | growth inhibition ([2]; at 1.2 µM): -2% (inactive) | growth inhibition ([2]; at 3.7 µM): 1% (inactive) | growth inhibition [2, 14]: 23% (inactive) | growth inhibition ([2]; at 11.0 µM): 13% (inactive) | growth inhibition ([2]; at 33.0 µM): 65% (inactive) | growth inhibition [2, 15]: 97% (active) | growth inhibition ([2]; at 50.0 µM): 97.5% (active) | growth inhibition ([2]; at 100.0 µM): 82% (active) | growth inhibition ([9]; at 1.2 µM): 1% (inactive) | growth inhibition ([9]; at 3.7 µM): 7% (inactive) | growth inhibition ([9]; at 11.0 µM): 20% (inactive) | growth inhibition ([9]; at 33.0 µM): 68% (inactive) | growth inhibition ([9]; at 100.0 µM): 79% (active) | growth inhibition [3, 14]: 34% (inactive) | growth inhibition [3, 15]: 93% (active) | growth inhibition ([3]; at 50.0 µM): 98.2% (active) | growth inhibition ([10]; at 1.2 µM): -3% (inactive) | growth inhibition ([10]; at 3.7 µM): -3% (inactive) | growth inhibition ([10]; at 11.0 µM): 1% (inactive) | growth inhibition ([10]; at 33.0 µM): 21% (inactive) | growth inhibition ([10]; at 100.0 µM): 65% (inactive) | growth inhibition [4, 14]: 15% (inactive) | growth inhibition [4, 15]: 90% (active) | growth inhibition ([4]; at 50.0 µM): 92.3% (active) | growth inhibition ([5]; at 1.2 µM): -2% (inactive) | growth inhibition ([5]; at 3.7 µM): 1% (inactive) | growth inhibition [5, 14]: 27% (inactive) | growth inhibition ([5]; at 11.0 µM): 36% (inactive) | growth inhibition ([5]; at 33.0 µM): 84% (active) | growth inhibition [5, 15]: 96% (active) | growth inhibition ([5]; at 50.0 µM): 98.9% (active) | growth inhibition ([5]; at 100.0 µM): 90% (active) | growth inhibition ([11]; at 1.2 µM): 0% (inactive) | growth inhibition ([11]; at 3.7 µM): 0% (inactive) | growth inhibition ([11]; at 11.0 µM): 15% (inactive) | growth inhibition ([11]; at 33.0 µM): 53% (inactive) | growth inhibition ([11]; at 100.0 µM): 85% (active) | growth inhibition ([12]; at 1.2 µM): -2% (inactive) | growth inhibition ([12]; at 3.7 µM): 0% (inactive) | growth inhibition ([12]; at 11.0 µM): 22% (inactive) | growth inhibition ([12]; at 33.0 µM): 83% (active) | growth inhibition ([12]; at 100.0 µM): 88% (active) | growth inhibition ([13]; at 1.2 µM): -2% (inactive) | growth inhibition ([13]; at 3.7 µM): 0% (inactive) | growth inhibition ([13]; at 11.0 µM): 25% (inactive) | growth inhibition ([13]; at 33.0 µM): 83% (active) | growth inhibition ([13]; at 100.0 µM): 85% (active) | growth inhibition [6, 14]: 32% (inactive) | growth inhibition [6, 15]: 97% (active) | growth inhibition ([6]; at 50.0 µM): 97.8% (active)
